# Assay outcomes: PubChem, several laboratories
# In the library only some 3% were active in any assay of this set; here they are far more common.
# Rv3671c protease: Rv3671c serine protease inhibitors, primary screen, biochemical, fluorescence polarization, M. tuberculosis H37Rv; P9WHR9; inhibition, % at 5.96 µM; 0.048% of 320,000 active; AID 2606, 2010; in the data active = inhibition above about 38%;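 also: extracellular domain of Rv3671c used as enzyme; 0% = enzyme with DMSO and 100% = no enzyme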
# Target sequence (P9WHR9 whole entry, looked up, the tested form may be a part): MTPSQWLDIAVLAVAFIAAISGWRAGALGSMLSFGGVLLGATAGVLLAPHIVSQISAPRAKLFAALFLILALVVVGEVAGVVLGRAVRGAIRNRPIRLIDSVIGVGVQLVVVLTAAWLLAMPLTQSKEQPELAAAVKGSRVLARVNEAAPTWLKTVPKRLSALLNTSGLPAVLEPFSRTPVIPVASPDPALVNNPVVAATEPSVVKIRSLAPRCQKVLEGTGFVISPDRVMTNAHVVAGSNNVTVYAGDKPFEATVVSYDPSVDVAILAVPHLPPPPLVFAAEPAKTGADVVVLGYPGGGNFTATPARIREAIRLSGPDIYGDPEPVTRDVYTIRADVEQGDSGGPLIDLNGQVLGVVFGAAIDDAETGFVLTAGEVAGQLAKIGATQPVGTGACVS
# Mtb FBA inh: Mtb FBA enzyme inhibitors, primary screen, biochemical, fluorescence, strain H37Rv | Fructose-bisphosphate aldolase (Mycobacterium tuberculosis (strain ATCC 25618 / H37Rv)), … | purified M. tuberculosis FBA, fluorescence read-out | inhibition, % at 1 µM | 2.3% of 360,000 active;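 also: 0% = vehicle and 100% = reference inhibitor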
# GDH-TPI counter-1: GDH-TPI coupling enzyme inhibitors, primary screen, artefact control for M. tuberculosis FBA inhibitor project, biochemical, absorbance, full deck | GDH-TPI coupled enzyme counterscreen, NADH absorbance | inhibition, % at 4.8 µM | 1.2% of 360,000 active | AID 588335, 2011; in the data active = inhibition above about 30%;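 also: 0% = DMSO wells and 100% = wells lacking the enzyme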
# Mtb BioA inh: M. tuberculosis BioA enzyme inhibitors, primary screen, biochemical, plate reader, single point, HTS | inhibition, % at 9.99 µM | 7,8-diaminopelargonic acid synthase BioA (Mycobacterium tuberculosis) | AID 602481, 2012 | 0.096% of 360,000 active | purified M. tuberculosis BioA enzyme; in the data active = inhibition above about 40%
# FadD28 binding: inhibitors of FadD28 bisubstrate probe binding, primary screen, biochemical, fluorescence polarization, single point; inhibition, % at 12.5 µM; 0.22% of 360,000 active; in the data active = inhibition above about 8.5%, passing the limit was not always enough
# Mtb FBA confirm: M. tuberculosis aldolase blockers, biochemical, fluorescence, strain H37Rv, confirmation; purified M. tuberculosis FBA, fluorescence read-out; shares compounds with Mtb FBA inh; 78% of 5,600 active; inhibition, % at 1 µM;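 also: 0% = vehicle wells and 100% = reference inhibitor wells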
# GDH-TPI counter-2: GDH-TPI coupling enzyme inhibitors, artefact control for M. tuberculosis FBA inhibitor project, biochemical, fluorescence, high throughput; 81% of 5,600 active; GDH-TPI coupled enzyme counterscreen; shares compounds with Mtb FBA inh; inhibition, % at 1 µM; in the data active = inhibition above about 10%
# Starred values were filed as active, the others as inactive; . = not tested or not shown; + = active, no number. Rule as the data show it, unless noted: active = inhibition above about 27%; inactive = the rest.
SMILES,Rv3671c protease,Mtb FBA inh,GDH-TPI counter-1,Mtb BioA inh,FadD28 binding,Mtb FBA confirm,GDH-TPI counter-2
O=C1NC(c2ccc(Cl)c([N+](=O)[O-])c2)Nc2ccccc21 (stereo unspecified),4,-1,3,.,-1,.,.
Cc1ccccc1S(=O)(=O)N1[C@H](C#N)[C@@H](c2ccc(C#CC3CC3)cc2)[C@@H]1CO,.,.,.,0,.,.,.
CCOCCCNC(=O)c1cc2c(=O)[nH]c3ccccc3c2s1,-5,71*,11,.,-3,+,+
O=C(C[C@@H]1CC[C@@H](NC(=O)c2ccc(F)cc2)[C@@H](CO)O1)NCc1ccncn1,.,.,.,1,.,.,.
CC(=O)Nc1cccc2c1Cc1ccccc1-2,-2,-6,-16,-1,-3,.,.
Nc1c(Cl)cc(Cl)cc1C(=O)OCC(=O)NC1CC1,0,84*,10,-1,0,8,0
Cc1cccn2c(NCc3ccc4c(c3)OCO4)c(-c3ccc(O)cc3)nc12,1,53*,3,.,-2,182*,112*
COc1ccc(C(O)c2ncc(-c3cccc4ccccc34)[nH]2)cc1F (stereo unspecified),.,41*,4,0,-1,36*,36*
Cc1cccc(C2Nc3ccccc3C(=O)N2c2ccc(F)cc2)n1 (stereo unspecified),8,49*,10,1,0,4,-3
Cc1ccc(C(=O)N2CCN(c3ccc(N4CCOCC4)nn3)CC2)cc1,-1,37*,-6,.,-2,+,+
S=c1[nH]cc(-c2ccccc2)[nH]1,5,53*,-4,.,-3,60*,60*
O=c1[nH]c(/C=C\c2ccccc2F)nc(O)c1[N+](=O)[O-],2,-2,30,-1,-2,.,.
C/C(O)=c1/cnc2nc3ccccc3n2c1=O,-5,30*,24,.,0,24,21*
CO[C@@H]1CC[C@H]2CCN(C)C(=O)C[C@@H](c3ccccc3)CN(C)C(=O)c3cccc(C#N)c3OC[C@@H]1O2,.,.,.,0,.,.,.
O=C1CC(C(=O)Nc2ccc(C(=O)O)cc2)C(c2ccccc2)O1 (stereo unspecified),8,2,17,0,-2,.,.
O=C(O)CCCc1ccc2ccc3cccc4ccc1c2c34,-2,56*,35*,2,-1,+,+
CS(=O)(=O)N1[C@@H]2Cn3c(ccc(-c4ccccc4)c3=O)[C@H]1[C@@H](C(=O)NCC1CC1)[C@@H]2CO,.,.,.,-1,.,.,.
CC(C)NC(=O)N(C)C[C@@H]1OCCCC[C@H](C)Oc2ccc(NS(=O)(=O)c3ccc(F)cc3)cc2C(=O)N([C@@H](C)CO)C[C@@H]1C,.,.,.,0,.,.,.
COc1ccc(Cc2[nH]n3c(=O)cc(C)nc3c2-c2ccccc2)cc1,12,27*,0,-1,-2,157*,147*
COc1ccc(Cn2c(N)c(S(=O)(=O)c3cccs3)c3nc4ccccc4nc32)cc1,-1,49*,13,-2,-1,115*,79*
C[C@@H]1CCCCO[C@@H](CN(C)C(=O)Cc2ccccc2)[C@@H](C)CN([C@@H](C)CO)C(=O)c2cc(NS(=O)(=O)c3cn(C)cn3)ccc2O1,.,.,.,1,.,.,.
O=C(O)c1ccc(C2SCC(=O)N2Cc2ccccc2)cc1 (stereo unspecified),-10,-4,-8,-1,-3,.,.
Cc1ccc2nc3c(cc(S(=O)(=O)c4ccccc4)c(=N)n3C3CCCC3)c(=O)n2c1,.,0,10,0,-3,.,.
CC(=O)c1cc2c(cc1NC(=O)c1ccc(-n3nc(C)cc3C)cc1)OCO2,.,5,-3,1,-4,.,.
COc1ccc2oc(C(=O)OCC(=O)N3CCC(C)CC3)c(C)c2c1,-8,44*,12,0,-2,9,1
SMILES,Rv3671c protease,Mtb FBA inh,GDH-TPI counter-1,Mtb BioA inh,FadD28 binding,Mtb FBA confirm,GDH-TPI counter-2
COc1cccc(NC(=O)Cn2cnc3c(oc4nc5c(cc43)CCCC5)c2=O)c1,-17,2,-5,-1,-2,.,.
COCCNC(=O)c1oc2ccc3c(c2c1C)C(O)CC(C)(C)O3 (stereo unspecified),.,38*,11,-1,2,52*,42*
CCCNC(=O)NC[C@@H]1[C@@H](c2ccc(C3=CCCC3)cc2)[C@@H](CO)N1C(C)=O,.,.,.,-1,.,.,.
COc1ccc(NC(=O)Nc2ccc3c(c2)C(=O)N([C@H](C)CO)C[C@H](C)[C@H](CN(C)Cc2ccc(Oc4ccccc4)cc2)O3)cc1,.,.,.,-7,.,.,.
Cc1c(NC(=O)COc2ccc3ccc(=O)oc3c2)c(=O)n(-c2ccccc2)n1C,-1,79*,15,.,-1,64*,57*
Nc1nccnc1C(=O)OCC(=O)NCCc1ccc(S(N)(=O)=O)cc1,-4,88*,10,-3,1,100*,91*
CO[C@H]1CN(C)C(=O)c2cc(NC(=O)c3cc(C)on3)ccc2OC[C@H](C)N(CC2CC2)C[C@H]1C,.,.,.,-2,.,.,.
Cc1ccc(-n2nc3ccc(N)cc3n2)c(C)c1,-8,100*,20,-1,-2,+,+
Cc1ccc(-c2cnc3cccnn23)cc1F,.,60*,3,2,-2,-5,-5
Cc1[nH]n2c(=O)c3c(nc2c1-c1cccc2ccccc12)CCC3,5,51*,8,6,0,132*,96*
COc1ccc(CN(C)C[C@@H]2OCCCC[C@@H](C)Oc3ccc(NC(=O)Nc4ccccc4)cc3C(=O)N([C@H](C)CO)C[C@@H]2C)cc1,.,.,.,1,.,.,.
C[C@@H]1CN([C@@H](C)CO)C(=O)Cc2cc(NC(=O)Nc3cccc4ccccc34)ccc2O[C@H]1CN(C)C(=O)Nc1ccc(C(F)(F)F)cc1,.,.,.,3,.,.,.
CC(C)N1CCN(Cc2cc(F)ccc2-n2cccn2)CC1CCO (stereo unspecified),-5,37*,-4,.,0,106*,82*
O=C(C[C@H]1C[C@H]2c3cc(NS(=O)(=O)c4ccc(F)cc4)ccc3O[C@H]2[C@H](CO)O1)NCc1ccc(-c2ccccc2)cc1,.,.,.,-2,.,.,.
COCC(=O)Nc1ccc2c(c1)C(=O)N(C)[C@H]1CC[C@@H](CC(=O)OC)O[C@@H]1CO2,.,.,.,10,.,.,.
O=c1[nH]c2cc3c(cc2cc1C(c1nnnn1C1CCCC1)N1CCSCC1)OCCO3 (stereo unspecified),-2,31*,16,-3,-2,144*,91*
C[C@@H]1CCCCO[C@@H](CN(C)C(=O)c2ccccc2)[C@H](C)CN([C@@H](C)CO)C(=O)c2cc(NC(=O)C3CCCCC3)ccc2O1,.,.,.,-2,.,.,.
C[C@@H]1CN([C@@H](C)CO)C(=O)Cc2cc(NC(=O)CCN3CCOCC3)ccc2O[C@@H]1CN(C)Cc1ccncc1,.,.,.,0,.,.,.
Cc1c(SCCO)c(=O)[nH]c2cc3c(cc12)OCO3,5,35*,17,-2,-1,127*,120*
